From PubChem
MCF10A rereplic: DNA re-replication induction in MCF 10a cells | hit rate 2.9% among 350,000 | Potency, µM (doses to about 46.1 µM), hits mostly activators | MCF 10A DNA re-replication, Hoechst nuclear intensity, 48 h; further: nearly all actives have a fitted effect of over 50% in size
HT1080-NT tox: kills 2HG-producing HT-1080-NT fibrosarcoma cells. Potency, µM (doses to about 46.1 µM), usual class: cytotoxic. AID 686970. hit rate 1.6% among 360,000. HT-1080-NT fibrosarcoma viability, CellTiter-Glo ATP luminescence, 48 h;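 further: NT is the 2HG producing partner of a matched IDH1 knockdown line; nearly all actives have a fitted effect of over 55% in size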
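Compounds were tested in concentration-response format on HT-1080-NT cells for 48 hours at 37 degrees C. Cell viability came from CellTiter-Glo luminescence; curves were classified by r2, response magnitude and activity.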
HT1080 IDH1KD tx: kills HT-1080 cells with IDH1 knockdown; HT-1080 IDH1 knockdown viability, ATP luminescence, 48 h; Potency, µM (doses to about 46.1 µM), most hits filed as cytotoxic; hit rate 2% among 360,000
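After a 2 h attachment period, IDH1KD HT-1080 cells took pin-transferred compound for 48 h at 37 °C; ATP-based luminescence after 10 min room-temperature reagent incubation reported viability.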
KB-3-1 cytotox: kills parental KB-3-1 adenocarcinoma cells; hit rate 1.4% among 400,000; KB-3-1 viability, CellTiter-Glo ATP luminescence, 72 h; Potency, µM (top dose mostly 46.1 µM), actives largely listed as cytotoxic; further: nearly all actives have a fitted effect of over 60% in size
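Parental KB-3-1 adenocarcinoma cells in phenol-red-free DMEM with 10% FBS were pin-treated with compounds at several concentrations, incubated 72 h at 37 °C, and viability read by CellTiter-Glo luminescence; concentration-effect curves were fitted after normalization.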
KB-V1 MDR tox: KB-V1 MDR subline cytotoxicity; Potency, µM (top dose mostly 46.1 µM), actives largely listed as cytotoxic; hit rate 3.4% among 400,000; KB-V1 MDR cells viability, CellTiter-Glo, 72 h; further: nearly all actives have a fitted effect of over 60% in size
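Luminescent ATP read-out (CellTiter-Glo, 10 min) measures survival of drug-selected KB-V1 MDR cells after 72 h, 37 degrees C compound exposure. Medium: phenol-red-free DMEM, 10% FBS. Values from fitted concentration-response curves.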
SW480 rerep: DNA re-replication induction in SW480 cells; SW480 DNA re-replication, Hoechst DNA content imaging, 48 h; Potency, µM (highest dose often 46.1 µM), actives largely listed as activators; hit rate 1.8% among 340,000; further: nearly all actives have a fitted effect of over 55% in size
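Readout is total intensity of Hoechst-stained nuclei, excited at 405 nm and collected at 500-530 nm. Compound treatment lasted 48 hr at 37 C in 5% CO2 before staining.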
Of the large screens only hits and unclear results are named; the others gave an inactive call. This is a sample that favours compounds with a hit; in the whole collection about 8% have one here. The call rests on the fitted dose curve; in most records, active means well fitted curve in the direction sought with a large enough effect; inconclusive means small, poorly fitted or top-dose-only effect, or another doubt; inactive means no such curve, though single readings can be large; an effect the other way counts as inactive or inconclusive.

Cc1cccc(OCCOCCSc2ncccn2)c1	none
Cc1ccc(O)c(NC(=O)c2ccc(Br)c(S(=O)(=O)N3CCCCC3)c2)c1	KB-V1 MDR tox inconclusive (no result: MCF10A rereplic, HT1080-NT tox, HT1080 IDH1KD tx, SW480 rerep)
Cc1cccc(-n2nnnc2SCC(=O)c2cc(C)n(Cc3ccco3)c2C)c1	HT1080 IDH1KD tx inconclusive, KB-V1 MDR tox 18µM
CCC(C)n1c(SCC(=O)NCCc2ccc(S(N)(=O)=O)cc2)nc2ccsc2c1=O (stereo not drawn)	none
COc1ccc(/C=C/C(=O)c2ccc3c(c2)OCCO3)cc1[N+](=O)[O-]	MCF10A rereplic 3.66µM, KB-3-1 cytotox inconclusive, SW480 rerep 11.6µM
Cc1cc(C)c(S(=O)(=O)N2CCN(C(=O)c3ccccc3OCc3c(C)noc3C)CC2)c(C)c1	KB-V1 MDR tox 7.3µM
O=C(c1ccco1)n1nc(-c2ccccc2)nc1NCc1ccc(F)cc1	none (no result: MCF10A rereplic, HT1080-NT tox, HT1080 IDH1KD tx, SW480 rerep)
CC(=O)c1ccc(NS(=O)(=O)c2ccc(C)cc2)cc1	MCF10A rereplic inconclusive
O=c1[nH]cnc2c1ncn2C1OC(CO)C(O)C1O (stereo not drawn)	none
CC(C)C(NC(=O)CSc1ccc(Cl)cc1)C(C)C	MCF10A rereplic 26µM, KB-V1 MDR tox inconclusive
CNc1ncnc2c1ncn2[C@@H]1O[C@H](CO)[C@@H](O)[C@H]1O	none
COc1ccc(-c2oc3ccccc3c(=O)c2OC(=O)c2ccc(C)cc2)cc1	KB-3-1 cytotox inconclusive, KB-V1 MDR tox 12µM
CCN(CC)CCn1nc2c3c(cccc3c1=O)-c1ccccc1-2	HT1080-NT tox 15µM, HT1080 IDH1KD tx 21µM, KB-3-1 cytotox inconclusive, KB-V1 MDR tox 5.8µM, SW480 rerep 9.2µM
Fc1ccc(CCNc2ncnc3[nH]ncc23)cc1	KB-3-1 cytotox 11.6µM, KB-V1 MDR tox 4.11µM
NCCc1nc2cccnc2n1-c1ccccc1	none (no result: MCF10A rereplic, HT1080-NT tox, HT1080 IDH1KD tx, SW480 rerep)
CCOc1ccccc1CNc1ccc(O)cc1	MCF10A rereplic inconclusive, HT1080-NT tox 23µM, HT1080 IDH1KD tx inconclusive, KB-3-1 cytotox inconclusive, SW480 rerep inconclusive
CN1CCN(c2ccc(Cl)cc2NC(=O)c2cccc(S(=O)(=O)N(C)C)c2)CC1	HT1080-NT tox inconclusive
S=c1nc[nH]c2c1ncn2-c1ccc(Cl)cc1	KB-3-1 cytotox inconclusive, KB-V1 MDR tox 10µM
COc1ccc(/C=N/NC(=O)CCn2c3ccccc3c3ccccc32)cc1O	HT1080-NT tox 1.4µM, HT1080 IDH1KD tx inconclusive, KB-3-1 cytotox inconclusive
O=[N+]([O-])c1cc(C(F)(F)F)ccc1N1CCN(S(=O)(=O)c2ccc3ccccc3c2)CC1	KB-3-1 cytotox 18µM, KB-V1 MDR tox 5.2µM
Cc1cc(C(=O)Nn2c(C3CCCCC3)nc3ccccc3c2=O)ccc1[N+](=O)[O-]	MCF10A rereplic inconclusive
CN1CCN(c2ccc(Cl)cc2NC(=O)C2COc3ccccc3O2)CC1 (stereo not drawn)	HT1080-NT tox 15µM, HT1080 IDH1KD tx inconclusive, KB-3-1 cytotox inconclusive, SW480 rerep inconclusive
Cc1ccc(NC(=O)CSc2nc3ccccc3c(=O)n2CCCN2CCCCC2)cc1Cl	MCF10A rereplic 23µM, HT1080-NT tox 23µM, HT1080 IDH1KD tx inconclusive, KB-V1 MDR tox inconclusive
CCOC(=O)CSc1nc2ccccc2c(=O)n1CCN1CCOCC1	KB-V1 MDR tox 13µM
CCOc1ccccc1NC(=O)C1CCCCN1S(=O)(=O)c1ccccc1 (stereo not drawn)	KB-3-1 cytotox inconclusive, KB-V1 MDR tox 8.2µM
CCOC(=O)c1c(NC(=O)c2ccco2)sc2c1CCCCC2	MCF10A rereplic inconclusive
CCN1CCN(C(c2cccnc2)c2c(NC(=O)c3ccco3)sc(C)c2C)CC1 (stereo not drawn)	MCF10A rereplic inconclusive
